Compounds with a hit are over-represented: about 21% of the library has one in this group of screens.
RORg inh: blocks mouse ROR gamma transcriptional activity. Drosophila S2 Gal4-RORgamma UAS-luciferase reporter, 20 h. Potency, µM (series often up to 53.6 µM), inactives show at the top dose activity change, negative = inhibition, actives largely listed as inhibitors. AID 2551. hit rate 5.4% among 310,000; note: potency is the fitted concentration of half-maximal effect; nearly all actives have a fitted effect of over 60% in size
Target sequence (P51450 whole entry, looked up, the tested form may be a part): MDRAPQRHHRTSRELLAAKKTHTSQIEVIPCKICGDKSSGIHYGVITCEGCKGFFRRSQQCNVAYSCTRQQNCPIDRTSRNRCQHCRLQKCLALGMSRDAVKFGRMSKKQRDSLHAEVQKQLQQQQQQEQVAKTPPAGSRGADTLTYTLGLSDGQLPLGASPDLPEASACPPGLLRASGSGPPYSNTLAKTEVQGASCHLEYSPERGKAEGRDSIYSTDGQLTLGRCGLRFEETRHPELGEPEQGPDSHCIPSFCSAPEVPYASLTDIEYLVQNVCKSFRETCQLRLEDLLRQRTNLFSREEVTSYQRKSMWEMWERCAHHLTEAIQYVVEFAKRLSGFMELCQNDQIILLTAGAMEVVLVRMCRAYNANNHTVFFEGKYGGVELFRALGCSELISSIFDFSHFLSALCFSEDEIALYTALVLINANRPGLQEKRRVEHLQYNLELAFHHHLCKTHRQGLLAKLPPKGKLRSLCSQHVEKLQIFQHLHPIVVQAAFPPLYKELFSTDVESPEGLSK
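ROR gamma transcriptional activity was tracked as Gal4-UAS luciferase output in stably transfected Drosophila Schneider cells, with compound added 1 hr before 700 uM copper sulfate induction and a 20 hr ambient-temperature incubation.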
TDP1 cell noCPT: qHTS for Inhibitors of human tyrosyl-DNA phosphodiesterase 1 (TDP1): qHTS in cells in absence of CPT; DT40 Tdp1-/- hTDP1 cells, no CPT, ATP luminescence, 48 h; Potency, µM (highest dose often 46.2 µM), for inactives: top-dose activity change, negative = growth inhibition, most hits filed as inhibitors; hit rate 15% among 420,000; AID 686978, 2013; note: potency is the fitted concentration of half-maximal effect; nearly all actives have a fitted effect of over 55% in size
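Camptothecin absent (DMSO only). Human TDP1-complemented DT40 knockout cells, 400 cells/well, 37 °C for minimum 48 hr; ATP measured via CellTiter-Glo, 30 min dark incubation, luminescence.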
Gal4-VP16 FLuc: counter-screen for ROR gamma inhibitors: Gal4-VP16 reporter. Potency, µM (doses to about 53.6 µM), for inactives: at the top dose activity, negative = inhibition, actives largely listed as inhibitors. hit rate 3.5% among 310,000. Drosophila S2 Gal4-VP16 UAS-luciferase, luminescence, 20 h;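 note: Gal4-VP16 expression switched on by copper sulfate through the metallothionein promoter; potency is the fitted concentration of half-maximal effect; nearly all actives have a fitted effect of over 50% in size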
TDP1 cell CPT: DT40-hTDP1 cell growth loss with CPT; chicken DT40 Tdp1-/-;hTDP1 cells + 20 nM CPT, ATP luminescence, 48 h; Potency, µM (top dose mostly 46.2 µM), for the others: at the top dose activity change, negative = growth inhibition, usual class: inhibitors; hit rate 12% among 420,000; AID 686979; note: potency is the fitted concentration of half-maximal effect; nearly all actives have a fitted effect of over 55% in size
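Chicken DT40 Tdp1-/- cells stably complemented with human TDP1 were seeded at 400 cells/well in medium containing 20 nM camptothecin, exposed to pin-transferred compounds, and grown at 37 °C for at least 48 hr. Viability was read as ATP luminescence.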
ELG1 DNA repair: ELG1-dependent DNA repair inhibition; HEK293T ELG1-luciferase reporter, luminescence, 16 h; DNA damage induced by 5-fluorouridine; Potency, µM (highest dose often 46.1 µM), for the others: at the highest dose activity change, negative = inhibition, hits mostly inhibitors; hit rate 2.3% among 330,000; AID 504467; note: potency is the fitted concentration of half-maximal effect; nearly all actives have a fitted effect of over 55% in size
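Overnight (16 hr) co-exposure of 2,000 cells/well to 5-fluorouridine and compound at 37 °C preceded detection. Luciferase was quantified via ONE-Glo luminescence; loss of signal denotes inhibition.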
IL1B secr inh: blocks inflammasome-driven IL-1 beta release | THP-1 LPS/ATP IL-1B secretion, AlphaLISA, 16 h; active compounds read low | hit rate 4.7% among 360,000 | activity change, % at 57.5 µM; in the data active = activity change below about -50%; inconclusive = mostly about -30% to -49%
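THP-1 cells pretreated 1 hr with compounds (up to 57.5 uM final), then stimulated with LPS (250 ng/mL final) plus ATP (1.25 mM final); secreted IL-1B measured by AlphaLISA after 16 hr, decreased signal indicating inhibition.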
The depositor's hits bear a star; ? = inconclusive; . = no result given; [ ] = another dose, or the depositor's remark. Unless noted, calls come from the whole dose curve; as a rule, active = well fitted curve in the direction sought with a large enough effect; inconclusive = small, poorly fitted or top-dose-only effect, or another doubt; inactive = no such curve, though single readings can be large; an effect the other way counts as inactive or inconclusive. % is set by controls: 0 for no effect and ±100 for the full control effect.

SMILES	RORg inh	TDP1 cell noCPT	Gal4-VP16 FLuc	TDP1 cell CPT	ELG1 DNA repair	IL1B secr inh
Clc1ccccc1-c1cncnc1NCCN1CCOCC1	-28%	3.7µM*	3%	3.3µM*	.	.
O=C(CC12CC3CC(CC(C3)C1)C2)NCC(c1ccc(F)cc1)N1CCOCC1 (stereo unspecified)	20%	?	-17%	26µM*	6%	6
CCCCn1cc(S(=O)(=O)c2ccc(C)c(C)c2)c(=O)c2cc(F)c(N3CCN(C)CC3)cc21	.	?	.	-4%	.	.
Cc1ccccc1SCC(=O)NCC(c1ccc(F)cc1)N1CCOCC1 (stereo unspecified)	.	?	.	?	-15%	-4
COc1cc(/C=C(/C(=O)c2cccs2)c2nc3ccccc3[nH]2)ccc1O	37%	18µM*	-6%	?	?	-106*
CCc1ccc2[nH]c(C(=O)N(C)c3ccc(F)cc3F)cc2c1	-1%	-26%	-10%	0%	5%	30
CN1CCN(C(=O)c2ccc3c(c2)N(Cc2ccc(C(F)(F)F)cc2)C(=O)c2ccccc2S3)CC1	.	21µM*	.	?	.	.
COc1ccc(Cl)cc1NC(=O)Cn1c(=O)oc2ccccc21	-11%	?	-14%	8%	0%	28
COc1ncc2nc(-c3ccc(F)cc3)c(=O)n(CCC#N)c2n1	-9%	-13%	3%	0%	.	.
CCOC(=O)N/N=C/c1ccccc1OCc1ccc(Cl)cc1	?	29µM*	-5%	?	3%	-22
CCCn1c(CNC(=O)c2cccs2)nc2ccccc21	?	-26%	-2%	-5%	-8%	11
COc1ccc(C(Nc2cc(C)ccn2)c2ccc3ccc(C)nc3c2O)cc1 (stereo unspecified)	2.5µM*	?	3.5µM*	?	?	5
Nc1ccc2oc(=O)c3ccccc3c2c1	1%	-21%	-9%	-25%	?	-77*
Cc1ccc(NC(=O)CCCn2c(=O)c3cccn3c3cccnc32)c(Cl)c1	.	-22%	.	-12%	.	.
O=C(N/N=C/c1ccco1)c1cc(-c2ccncc2)nc2ccccc12	.	7.3µM*	.	7.3µM*	-10%	34
Cc1ccc(-n2cc(-c3ccccc3)c3c(NC4CCCC4)ncnc32)cc1	.	23µM*	.	?	.	.
O=C(CN1CCN(c2ccc(F)cc2)CC1)c1cccs1	-22%	?	20%	-15%	4%	-19
CCN(CC)CCCC(C)Nc1nccc2c(Cl)cccc12 (stereo unspecified)	.	?	.	21µM*	.	?
CCN(C(=O)CSc1ncccc1C(=O)OC(C)C)c1cccc(C)c1	?	?	?	21µM*	-29%	-20
C=CCn1c(O)c(N=NC(=O)c2ccccc2NS(=O)(=O)c2cccs2)c2ccccc21	?	-21%	-19%	0%	-3%	23
CCn1c(=O)c(C(=O)Nn2c(C)nc3ccccc3c2=O)c(O)c2ccccc21	-13%	?	-1%	16µM*	-5%	30
COc1ccc(/C=N/NC(=O)c2cccc(NC(=O)c3ccccc3Cl)c2)cc1OC	33%	?	10%	-12%	15%	22
CCOc1ccc(NC(=O)c2cc3cc4cc(OC)ccc4nc3s2)cc1	.	4.6µM*	.	-83%	.	.
C(/Oc1ccccc1)=C1\Nn2c(nnc2-c2cc(-c3ccccc3)n[nH]2)S1	.	20µM*	.	7.1µM*	.	.
Cc1ccc(-c2nnc(Nc3ccc(O)cc3)c3ccccc23)cc1S(=O)(=O)NCc1nc2ccccc2[nH]1	.	-12%	.	-5%	.	.
SMILES	RORg inh	TDP1 cell noCPT	Gal4-VP16 FLuc	TDP1 cell CPT	ELG1 DNA repair	IL1B secr inh
Cc1ccc(-c2nnc(N3CCN(C(=O)CN4C(=O)c5ccccc5C4=O)CC3)c3ccccc23)cc1	.	?	.	?	.	-12
COc1cc(OC)cc(-c2cc3nc(C)c(CCC(=O)Nc4ccc(F)c(Cl)c4)c(C)n3n2)c1	.	16µM*	.	18µM*	.	.
O=C(Nc1ccc2c(c1)OCO2)c1ccc(=O)[nH]n1	2%	18%	10%	3%	?	0
CC1=C(C(=O)N(C)C)CC(CC(=O)NC2CCCCC2)C(=O)N1Cc1ccc(F)cc1 (stereo unspecified)	.	-25%	.	-2%	.	17
Cc1c(Cl)cnc(NC(=O)CSc2n[nH]c(N)n2)c1Cl	.	-16%	.	2%	-11%	-8
CCCCCCCCN1C(=O)[C@H](CC(=O)NCc2cccc(C(F)(F)F)c2)C[C@@]2(C(=O)OC)CC(C)(C)CC=C12	.	10µM*	.	12µM*	.	-22
CN(CCc1ccccc1)C(=O)CCc1nnc(Cc2ccc3c(c2)OCO3)o1	1%	6%	14%	2%	13%	11
COc1ccccc1C(=O)Nn1c(C2CCC2)nc2ccccc2c1=O	-2%	?	-3%	13µM*	-20%	9
CCOC(=O)c1cn(CC)c2cc(N3CCN(C)CC3)c(F)cc2c1=O	0%	3%	-6%	-10%	4%	-16
Nc1nonc1-n1nnc(C(=O)N/N=C/c2ccc(OCc3ccccc3F)cc2)c1CNc1ccccc1	-38%	0%	-7%	-15%	?	21
Cc1cc(Cl)ccc1OCCCC(=O)N1CCN(C(=O)c2ccco2)CC1	39%	21µM*	4%	?	-13%	-1
NC(=S)N/N=C/c1ccc(-c2ccccc2)o1	1.4µM*	?	5µM*	?	-2%	-24
COc1ccc(-c2nc(N)ncc2-c2ccc(OC)c(OC)c2)c(O)c1	16%	?	1%	?	?	-53*
COc1ccc(OC)c(S(=O)(=O)Nc2cnc3ccccc3c2)c1	37%	23µM*	3%	?	-6%	63
COc1ccc(NC(=O)c2cccc(N3C(=O)C4C5C=CC(C6CC56)C4C3=O)c2)cc1 (stereo unspecified)	?	21µM*	-26%	?	23µM*	0
CC(=O)c1cccc(NC(=O)CSc2nc(=O)n(Cc3ccco3)c3c2CCC3)c1	.	?	.	-23%	.	.
